This passage reports outcome and AC50 results from PubChem BioAssay (EPA / NIEHS).

The source made the active and inactive calls. How the source made its calls: active means hit-call score of the fitted dose curve at least 0.9, where 1 is the maximum; inactive means score below 0.9.

Read-out in experiment [1]: Plasminogen activator inhibitor-1 (PAI1), SERPINE1 (gene 5054)
The experiment is described as follows: BSK_MyoF_PAI1: BioMAP Diversity Plus: MyoF Assay for Plasminogen activator inhibitor-1 (PAI1) Biomarker Activity (AID 2284256).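 On outcome: PAI-1 protein level measured by ELISA in fibroblast cultures.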 Conditions: primary human lung fibroblasts. Put shortly: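 MyoF lung fibroblasts, human primary; compound 24 h; PAI-1 ELISA; positive-direction fit vs DMSO baseline; parallel SRB total-protein staining for cytotoxicity.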

Read-out in experiment [2]: Interleukin-8 (IL8), CXCL8 (gene 3576)
Kind of experiment: BSK_MyoF_IL8: BioMAP Diversity Plus: MyoF Assay for Interleukin-8 (IL8) Biomarker Activity (AID 2284261). Conditions: primary human lung fibroblasts. In short, it runs like this: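 Lung fibroblasts (human primary) → chemical exposure → 24 h → IL-8 measured by ELISA. Signal increase scored versus DMSO control.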

Read-out in a further experiment: Decorin, DCN (gene 1634)
The experiment is described as follows: BSK_MyoF_Decorin: BioMAP Diversity Plus: MyoF Assay for Decorin Biomarker Activity (AID 2284265). The conditions noted are these: primary human lung fibroblasts. Put shortly: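 ELISA readout of decorin, 24 h post-dosing; primary human lung fibroblast (MyoF) culture; gain-of-signal fit vs DMSO baseline.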

Experiment [3] in a line: BSK_MyoF_SRB: Viability Assessment in the BioMAP Diversity Plus: MyoF Assay (AID 2284267).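 Further: total protein by SRB absorbance in parallel cultures as cytotoxicity measure.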 The conditions noted are these: primary human lung fibroblasts. Put shortly:
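Lung fibroblast cultures, 24 h post-dose; fix 10% TCA, stain 0.1% SRB, read 560 nm. Signal = total protein as cytotoxicity measure; fitted relative to DMSO negative control.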

Read-out in experiment [4]: Matrix Metallopeptidase 1 (MMP1), MMP1 (gene 4312)
The experiment is described as follows: BSK_MyoF_MMP1: BioMAP Diversity Plus: MyoF Assay for Matrix Metallopeptidase 1 (MMP1) Biomarker Activity (AID 2284268). The conditions noted are these: primary human lung fibroblasts. In short, it runs like this: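 Cells: human lung fibroblasts. Exposure: 24 h chemical dosing. Detection: ELISA for MMP1. Analysis: upward fitting against DMSO negative control.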

Read-out in experiment [5]: TIMP metallopeptidase inhibitor 1 (TIMP1), TIMP1 (gene 7076)
Kind of experiment: BSK_MyoF_TIMP1: BioMAP Diversity Plus: MyoF Assay for TIMP metallopeptidase inhibitor 1 (TIMP1) Biomarker Activity (AID 2284269). Conditions: primary human lung fibroblasts. Put shortly: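 TIMP-1 levels were determined by ELISA in human lung fibroblasts treated for 24 h. DMSO served as negative control and baseline for upward curve fitting.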

Read-out in experiment [6]: Collagen I, COL1A1 (gene 1277)
The experiment is described as follows: BSK_hDFCGF_CollagenI: BioMAP Diversity Plus: hDFCGF Assay for Collagen I Biomarker Activity (AID 2284250). The conditions noted are these: primary human foreskin fibroblasts. Put shortly: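 ELISA read-out of Collagen I in human dermal foreskin fibroblast cultures, 24 h after dosing. Gain of signal versus DMSO vehicle defines activity.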

Read-out in experiment [7]: Plasminogen activator inhibitor-1 (PAI1), SERPINE1 (gene 5054)
The experiment is described as follows: BSK_KF3CT_PAI1: BioMAP Diversity Plus: KF3CT Assay for Plasminogen activator inhibitor-1 (PAI1) Biomarker Activity (AID 2284252). The conditions noted are these: primary human keratinocytes with fibroblasts. In short, it runs like this:
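Keratinocyte + dermal fibroblast co-culture (human primary); 24 h post-dose; PAI-1 by ELISA; gain-of-signal fit vs DMSO control.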

Read-out in experiment [8]: Monocyte Chemoattractant Protein-1 (MCP1), CCL2 (gene 6347)
Kind of experiment: BSK_IMphg_MCP1: BioMAP Diversity Plus: IMphg Assay for Monocyte Chemoattractant Protein-1 (MCP1) Biomarker Activity (AID 2284253). Conditions: primary human endothelial cells with macrophages. In short, it runs like this: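 ELISA readout of MCP-1 at 24 hours in IMphg co-cultures of venular endothelial cells and macrophages, normalised to DMSO; parallel cultures stained with sulforhodamine B for overt cytotoxicity.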

Read-out in experiment [9]: Interleukin-8 (IL8), CXCL8 (gene 3576)
The experiment is described as follows: BSK_KF3CT_IL8: BioMAP Diversity Plus: KF3CT Assay for Interleukin-8 (IL8) Biomarker Activity (AID 2284254). The conditions noted are these: primary human keratinocytes with fibroblasts. Put shortly:
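IL-8 read-out: ELISA, 24 h post-dose, human skin primary co-culture (keratinocytes + foreskin fibroblasts). DMSO = baseline; positive-direction fit.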

Read-out in experiment [10]: Macrophage Inflammatory Protein-1 Alpha (MIP1a), CCL3 (gene 6348)
The experiment is described as follows: BSK_IMphg_MIP1a: BioMAP Diversity Plus: IMphg Assay for Macrophage Inflammatory Protein-1 Alpha (MIP1a) Biomarker Activity (AID 2284255). Conditions: primary human endothelial cells with macrophages. Put shortly: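 MIP-1a protein levels were quantified by ELISA after 24 h treatment of human endothelial cell–macrophage co-cultures, compared with DMSO. Parallel cultures were fixed with TCA and stained with 0.1% SRB to gauge overt cytotoxicity.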

Read-out in another experiment: CD69, CD69 (gene 969)
The experiment is described as follows: BSK_IMphg_CD69: BioMAP Diversity Plus: IMphg Assay for CD69 Biomarker Activity (AID 2284257). The conditions noted are these: primary human endothelial cells with macrophages. Put shortly:
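Readout is ELISA for CD69 in primary human venular endothelial cell/macrophage co-culture, taken at 24 h post-dosing. SRB staining of parallel cultures gauged overt cytotoxicity; signal increase versus DMSO defined activity.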

Read-out in experiment [11]: Eotaxin 3, CCL26 (gene 10344)
The experiment is described as follows: BSK_BF4T_Eotaxin3: BioMAP Diversity Plus: BF4T Assay for Eotaxin 3 Biomarker Activity (AID 2284258). Conditions: primary human bronchial epithelial cells with fibroblasts. In short, it runs like this:
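ELISA measurement of Eotaxin-3 after 24 h chemical exposure in a bronchial epithelial/dermal fibroblast co-culture, with DMSO as baseline. Parallel SRB staining (0.1% SRB after 10% TCA fixation, 560 nm) flagged overt cytotoxicity.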

Read-out in experiment [12]: Monocyte Chemoattractant Protein-1 (MCP1), CCL2 (gene 6347)
Kind of experiment: BSK_BF4T_MCP1: BioMAP Diversity Plus: BF4T Assay for Monocyte Chemoattractant Protein-1 (MCP1) Biomarker Activity (AID 2284259). The conditions noted are these: primary human bronchial epithelial cells with fibroblasts. Put shortly:
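MCP-1 ELISA readout taken 24 h after dosing in the BF4T system (bronchial epithelial cells plus dermal fibroblasts). Parallel SRB total-protein staining flagged cytotoxicity; DMSO served as baseline, positive fitting direction.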

Read-out in experiment [13]: Intercellular Adhesion Molecule 1 (ICAM1), ICAM1 (gene 3383)
The experiment is described as follows: BSK_BF4T_ICAM1: BioMAP Diversity Plus: BF4T Assay for Intercellular Adhesion Molecule 1 (ICAM1) Biomarker Activity (AID 2284260). The conditions noted are these: primary human bronchial epithelial cells with fibroblasts. In short, it runs like this:
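ICAM-1 levels measured by ELISA after 24 h chemical treatment of bronchial epithelial cell/dermal fibroblast co-cultures, read against DMSO baseline. Overt cytotoxicity checked in parallel cultures by sulforhodamine B staining.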

Read-out in the next experiment: CD90, THY1 (gene 7070)
Kind of experiment: BSK_BF4T_CD90: BioMAP Diversity Plus: BF4T Assay for CD90 Biomarker Activity (AID 2284262). The conditions noted are these: primary human bronchial epithelial cells with fibroblasts. Put shortly: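 CD90 levels by ELISA after 24 h treatment of human bronchial epithelial cell/dermal fibroblast cultures, analysed versus DMSO. Overt cytotoxicity checked in parallel cultures by sulforhodamine B staining.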

Read-out in experiment [14]: Interleukin-8 (IL8), CXCL8 (gene 3576)
The experiment is described as follows: BSK_BF4T_IL8: BioMAP Diversity Plus: BF4T Assay for Interleukin-8 (IL8) Biomarker Activity (AID 2284263). Conditions: primary human bronchial epithelial cells with fibroblasts. Put shortly:
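Human bronchial epithelial cells with dermal fibroblasts co-culture; IL-8 measured by ELISA 24 hours after dosing, fitted vs DMSO. Cytotoxicity tracked in parallel cultures by SRB total-protein staining.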

Read-out in experiment [15]: Interleukin-1 alpha (IL1a), IL1A (gene 3552)
The experiment is described as follows: BSK_BF4T_IL1a: BioMAP Diversity Plus: BF4T Assay for Interleukin-1 alpha (IL1a) Biomarker Activity (AID 2284264). Conditions: primary human bronchial epithelial cells with fibroblasts. In short, it runs like this:
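ELISA read-out of IL-1α from bronchial epithelial cell/dermal fibroblast co-cultures 24 h after compound addition. Increases scored against DMSO negative control. Cytotoxicity monitored by sulforhodamine B staining of parallel cultures.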

Read-out in another experiment: KRT18 (gene 3875)
The experiment is described as follows: BSK_BF4T_Keratin818: BioMAP Diversity Plus: BF4T Assay for Keratin 818 Biomarker Activity (AID 2284266). Conditions: primary human bronchial epithelial cells with fibroblasts. Put shortly:
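Keratin 8/18 levels quantified by ELISA after 24 h chemical treatment of bronchial epithelial cell/dermal fibroblast co-cultures, fitted in positive direction relative to DMSO. Parallel SRB staining tracks overt cytotoxicity.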

By AC50 is commonly meant the concentration giving half of the maximal activity seen.

On to `CCN(CC)c1ccc(N=Nc2ccccc2)cc1`, for which the outcome in [1] is “inactive”; with Decorin, DCN (gene 1634) it was “inactive”; in experiment [5], “inactive”. Besides, the AC50 in experiment [2] was 5.41 µM (active); in experiment [3], 20 µM (active); in [4], 5.14 µM (active).

Consider `NCC(F)(F)C(F)(F)C(F)(F)C(F)(F)C(F)(F)C(F)(F)C(F)(F)C(F)(F)F`, for which the result in [6], in experiment [7], in [8], in experiment [9], in experiment [10] and in experiment [1] was inactive. Also, the outcome with CD69, CD69 (gene 969) is “inactive”; in [11] it was “inactive”; in [12], “inactive”; in experiment [13] it was “inactive”; in experiment [2] it was “inactive”; with CD90, THY1 (gene 7070) it was “inactive”. Moreover, the outcome in [14] is “inactive”; in [15], “inactive”; in the experiment with Decorin, DCN (gene 1634), “inactive”; in the experiment with KRT18 (gene 3875) it was “inactive”; in experiment [3] it was “inactive”; in experiment [4], “inactive”. In addition, in [5], the outcome was inactive.

As to `NC(O)(C(F)(F)F)C(F)(F)F`, the result in experiment [6], in [7], in [8], in [9], in experiment [10] and in experiment [1] was inactive. Moreover, the outcome with CD69, CD69 (gene 969) was “inactive”; in experiment [11], “inactive”; in experiment [12], “inactive”; in experiment [13] it was “inactive”; in experiment [2], “inactive”; in the experiment with CD90, THY1 (gene 7070) it was “inactive”. The outcome in experiment [14] is “inactive”; in experiment [15] it was “inactive”; in the experiment with Decorin, DCN (gene 1634) it was “inactive”; with KRT18 (gene 3875), “inactive”; in experiment [3], “inactive”; in [4], “inactive”. For the same molecule, the result in experiment [5] was inactive.

On to `Nc1cc([N+](=O)[O-])cc(Cl)c1O`, for which the outcome in experiment [1] is “inactive”; in experiment [2], “inactive”; with Decorin, DCN (gene 1634), “inactive”; in [3], “inactive”; in experiment [4] it was “inactive”; in experiment [5] it was “inactive”.

Turning to `CO[Si](C)(CCC(F)(F)C(F)(F)C(F)(F)C(F)(F)C(F)(F)C(F)(F)F)OC`, the outcome in [6], in experiment [7], in experiment [8], in experiment [9], in [10] and in experiment [1] was inactive. The outcome is “inactive” with CD69, CD69 (gene 969); “inactive” in experiment [11]; “inactive” in experiment [12]; “inactive” in experiment [13]; “inactive” in experiment [2]; “inactive” in the experiment with CD90, THY1 (gene 7070). The outcome in [14] was “inactive”; in experiment [15], “inactive”; with Decorin, DCN (gene 1634), “inactive”; with KRT18 (gene 3875), “inactive”; in experiment [3], “inactive”; in experiment [4] it was “inactive”. In addition, the outcome in experiment [5] was inactive.

Regarding `CC(C)(C)c1cc(CCC(=O)NCCCCCCNC(=O)CCc2cc(C(C)(C)C)c(O)c(C(C)(C)C)c2)cc(C(C)(C)C)c1O`, the outcome is “inactive” in [1]; “inactive” in [2]; “inactive” with Decorin, DCN (gene 1634); “inactive” in experiment [3]; “inactive” in experiment [4]; “inactive” in [5].

As to `Cc1cc(O)c(C(C)(C)C)cc1C(C)(C)C`, the AC50 in [1] is 7.48 µM (active); in [2] it was 32.8 µM (active); with Decorin, DCN (gene 1634) it was 5.16 µM (active); in experiment [3] it was 5.29 µM (active); in [4], 9.48 µM (active); in experiment [5], 7.71 µM (active).
